# PubChem BioAssay (NCATS)
# Several values for one entry are separate records, joined by “and”; a condition that tells them apart may be missing. Equal entries are not always repeated. Results filed as inconclusive are left out. Where a call stands in place of a potency, no number is given. Activity calls are given as the source filed them. Unless noted, calls follow the shape of the dose curve; as a rule, active = well fitted curve in the direction sought with a large enough effect; inconclusive = small, poorly fitted or top-dose-only effect, or another doubt; inactive = no such curve, though single readings can be large; an effect the other way counts as inactive or inconclusive.
# Columns and labels:
# [1] = qHTS to identify inhibitors of the type 1 interferon - major histocompatibility complex class I in skeletal muscle: primary screen against the NCATS Mechanism Interrogation Plate v5.0 (MIPE) Libary (AID 1347411); also: nearly all actives have a fitted effect of over 65% in size; also: potency is read from the fitted curve at half-maximal effect
# Outline: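 IFN-beta-driven (4 ng/ml) HLA-B-HiBit expression in CRISPR-tagged C25cl48 myoblasts; compounds 11-pt, 1:3, max 46 uM, 24 hr exposure; lytic NanoLuc complementation luminescence.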
# [2] = Primary qHTS for small molecule stabilizers of the endoplasmic reticulum resident proteome: Secreted ER Calcium Modulated Protein (SERCaMP) assay (AID 1508630)
# Outline: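 The SH-SY5Y reporter protocol was run at 3 concentrations up to 38.3 uM (primary) or 11 concentrations (follow-up): 16 h compound, 100 nM thapsigargin for 4 h, then extracellular luciferase luminescence.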
# [3] = Primary qHTS for inhibitors of nuclear receptor binding SET domain protein 2 (NSD2) in an isogenic RCH-ACV NSD2 p.E1099K mutant (9B) (AID 1645876); also: nearly all actives have a fitted effect of over 70% in size; also: potency is read from the fitted curve at half-maximal effect
# [4] = target: Cytochrome P450 2C9 (Homo sapiens) (UniProt P11712); assay: Cytochrome P450 family 2 subfamily C member 9 (CYP2C9) small molecule antagonists: luciferase biochemical (cell-free) qHTS assay (AID 1645842; active = well fitted curve in the direction sought with a large enough effect in the repeat runs; an effect the other way counts as inactive or inconclusive; also: nearly all actives have a fitted effect of over 55% in size; also: potency is read from the fitted curve at half-maximal effect)
# Sequence of Cytochrome P450 2C9 (Homo sapiens) (P11712 whole entry, looked up): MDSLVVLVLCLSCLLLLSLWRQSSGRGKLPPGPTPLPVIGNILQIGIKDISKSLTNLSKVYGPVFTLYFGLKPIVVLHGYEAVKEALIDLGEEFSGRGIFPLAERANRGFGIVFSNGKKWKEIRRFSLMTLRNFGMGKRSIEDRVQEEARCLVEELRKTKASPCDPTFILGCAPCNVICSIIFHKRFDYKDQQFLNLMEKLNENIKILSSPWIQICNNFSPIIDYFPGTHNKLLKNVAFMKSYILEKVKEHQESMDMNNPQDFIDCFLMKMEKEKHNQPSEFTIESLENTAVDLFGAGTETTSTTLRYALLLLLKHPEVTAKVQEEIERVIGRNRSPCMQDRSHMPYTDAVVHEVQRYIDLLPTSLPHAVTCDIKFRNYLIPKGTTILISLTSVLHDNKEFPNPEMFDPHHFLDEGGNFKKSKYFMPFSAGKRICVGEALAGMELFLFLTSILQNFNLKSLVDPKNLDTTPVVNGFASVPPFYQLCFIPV
# Outline: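 P450-Glo CYP2C9 system: proluciferin substrate with enzyme in mix containing 0.4% BSA, 10 min at room temperature, then NADPH regeneration solution added and incubated 1 h at 37C. Detection reagent stopped reaction; luminescence read after 20 min as RLU.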
# [5] = target: Cytochrome P450 2D6 (Homo sapiens) (UniProt P10635); assay: Cytochrome P450 family 2 subfamily D member 6 (CYP2D6) small molecule antagonists: luciferase biochemical (cell-free) qHTS assay (AID 1645840; active = well fitted curve in the direction sought with a large enough effect in the repeat runs; an effect the other way counts as inactive or inconclusive; also: nearly all actives have a fitted effect of over 55% in size; also: potency is read from the fitted curve at half-maximal effect)
# Sequence of Cytochrome P450 2D6 (Homo sapiens) (P10635 whole entry, looked up): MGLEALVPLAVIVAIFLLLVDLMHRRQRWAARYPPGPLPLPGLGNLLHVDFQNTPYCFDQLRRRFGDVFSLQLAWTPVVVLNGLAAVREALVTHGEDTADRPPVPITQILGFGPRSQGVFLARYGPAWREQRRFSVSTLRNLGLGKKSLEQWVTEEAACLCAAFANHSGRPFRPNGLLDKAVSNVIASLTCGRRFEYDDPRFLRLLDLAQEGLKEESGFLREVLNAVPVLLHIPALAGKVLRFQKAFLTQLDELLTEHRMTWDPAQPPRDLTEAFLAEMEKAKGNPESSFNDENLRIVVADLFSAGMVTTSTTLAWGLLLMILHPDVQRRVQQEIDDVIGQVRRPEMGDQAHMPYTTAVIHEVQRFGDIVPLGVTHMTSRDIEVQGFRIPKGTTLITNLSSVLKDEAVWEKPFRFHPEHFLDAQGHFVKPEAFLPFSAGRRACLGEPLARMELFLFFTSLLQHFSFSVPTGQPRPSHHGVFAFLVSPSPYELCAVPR
# Outline: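 P450-Glo CYP2D6 system: proluciferin substrate converted by enzyme to luciferin, read by luminescence proportional to activity. Enzyme-substrate mix with compound 10 min at room temperature, then NADPH regeneration 1 h before detection reagent.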
# [6] = target: Calcium and integrin-binding protein 1 (Homo sapiens) (UniProt Q99828); assay: Primary qHTS for Identification of Calcium Integrin Binding Protein 1 (CIB1) Competitor (AID 1508620);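 also: GST tagged CIB1 binding a fluorescein labelled alphaIIb integrin peptide tracer; top concentration of the series differs between compounds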
# Sequence of Calcium and integrin-binding protein 1 (Homo sapiens) (Q99828 whole entry, looked up): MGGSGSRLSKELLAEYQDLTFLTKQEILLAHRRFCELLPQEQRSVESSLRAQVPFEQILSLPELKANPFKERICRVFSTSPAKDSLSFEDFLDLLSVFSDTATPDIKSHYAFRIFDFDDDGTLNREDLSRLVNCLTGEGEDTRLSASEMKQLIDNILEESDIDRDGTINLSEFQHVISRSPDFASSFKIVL
# Outline: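 Fluorescence polarization competition: CIB1-GST (1 uM final) preincubated with compound 15 min at room temperature, then FITC-labeled alphaIIb peptide (100 nM final) added for another 15 min. Polarization read at Ex 480/Em 540.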
# [7] = target: N-terminal Xaa-Pro-Lys N-methyltransferase 1 (Homo sapiens) (UniProt Q9BV86); assay: Confirmatory qHTS for Inhibitors of N-terminal methyltransferase 1 (NTMT1): MTaseGlo Assay (AID 1645874); also: potency is read from the fitted curve at half-maximal effect; nearly all actives have a fitted effect of over 65% in size
# Sequence of N-terminal Xaa-Pro-Lys N-methyltransferase 1 (Homo sapiens) (Q9BV86 whole entry, looked up): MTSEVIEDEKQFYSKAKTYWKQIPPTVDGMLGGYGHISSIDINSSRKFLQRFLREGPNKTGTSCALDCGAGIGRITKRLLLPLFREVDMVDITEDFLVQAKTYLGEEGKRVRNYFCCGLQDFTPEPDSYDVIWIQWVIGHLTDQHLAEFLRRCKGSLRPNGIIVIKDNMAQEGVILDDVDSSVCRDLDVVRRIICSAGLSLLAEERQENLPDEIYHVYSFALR
# Outline: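 SPKRIA peptide at 1 uM was methylated by 125 nM NTMT1 using 100 uM SAM over 30 min at room temperature, following a 15 min compound preincubation. Product SAH was detected luminescently.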
# [8] = Counterscreen qHTS for small molecule stabilizers of the endoplasmic reticulum resident proteome: GLuc-NoTag assay (AID 1508627); also: potency is read from the fitted curve at half-maximal effect
# Outline: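 Secreted GLuc lacking the SERCaMP modification is measured in SH-SY5Y cells exposed to compound for 19 h and then to thapsigargin (100 nM, 4 h) to deplete ER calcium; hits retested at 11 concentrations, up to 76.6 uM.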
# [9] = Confirmatory qHTS for small molecule stabilizers of the endoplasmic reticulum resident proteome: Secreted ER Calcium Modulated Protein (SERCaMP) assay (AID 1508628); also: series mostly up to about 76 µM; nearly all actives have a fitted effect of over 40% in size
# Outline: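 GLuc-SERCaMP-expressing SH-SY5Y cells, pretreated 16 h with compound, are challenged with thapsigargin to empty ER calcium stores; after 4 h, coelenterazine is added directly to the medium and luminescence is imaged.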
smiles,measurement,setting,value
CCN(CC)CCNC(=O)c1ccc2nc(-c3ccccc3)c(-c3ccc(CN4CCC(n5c(=O)[nH]c6ccccc65)CC4)cc3)nc2c1,Potency,[1],6.58 µM (active)
same,Potency,[2],inactive
same,Potency,[3],2.58 µM (active) and 3.32 µM (active)
CN1CC[C@@H](c2c(O)cc(O)c3c(=O)cc(-c4ccccc4Cl)oc23)[C@@H](O)C1,Potency,[1],0.739 µM (active)
same,Potency,[2],inactive
same,Potency,[3],0.372 µM (active)
Cc1c(C)n(Cc2ccc(-c3ccccc3C(=O)O)cc2)c2ccc(C(=O)N[C@@H](C)c3ccc([N+](=O)[O-])cc3)cc12,Potency,[1],inactive
same,Potency,[4],15.1 µM (active)
COC(=O)c1ccc2c(C(=Nc3ccc(N(C)C(=O)CN4CCN(C)CC4)cc3)c3ccccc3)c(O)[nH]c2c1,Potency,[1],16.5 µM (active)
same,Potency,[2],inactive
same,Potency,[5],inactive
same,Potency,[4],inactive
same,Potency,[3],1.83 µM (active) and 2.63 µM (active)
O=C(O)C1(Cc2cccc(Nc3nccs3)n2)CCC(Oc2cccc(Cl)c2F)CC1 (stereo unspecified),Potency,[1],inactive
same,Potency,[2],inactive
same,Potency,[5],inactive
same,Potency,[4],7.56 µM (active)
same,Potency,[3],1.45 µM (active)
CN1CCN(Cc2ccc(NC(=O)Nc3ccc(Oc4cc(NC(=O)C5CC5)ncn4)cc3)cc2C(F)(F)F)CC1,Potency,[1],0.415 µM (active)
same,Potency,[2],inactive
same,Potency,[5],8.49 µM (active)
same,Potency,[4],10.7 µM (active)
same,Potency,[3],91.6 nM (active) and 166 nM (active)
c1cc(-c2cnn3cc(-c4ccc(OCCN5CCCCC5)cc4)cnc23)ccn1,Potency,[1],10.4 µM (active)
same,Potency,[2],inactive
same,Potency,[3],3.66 µM (active) and 3.72 µM (active)
Cc1ccc(C(=O)Nc2ccc(CN3CCN(C)CC3)c(C(F)(F)F)c2)cc1C#Cc1cnc2cccnn12,Potency,[1],4.15 µM (active)
same,Potency,[2],inactive
same,Potency,[5],16.9 µM (active)
same,Potency,[4],12 µM (active)
same,Potency,[3],29 nM (active) and 186 nM (active)
CC(C)(C)c1cc(NC(=O)Nc2ccc(-c3cn4c(n3)sc3cc(OCCN5CCOCC5)ccc34)cc2)no1,Potency,[1],inactive
same,Potency,[2],inactive
same,Potency,[3],inactive
Cc1cc(Nc2ncnc3ccc(-c4ccc(CNCCS(C)(=O)=O)o4)cc23)ccc1Oc1ccn2ncnc2c1,Potency,[1],inactive
same,Potency,[2],inactive
same,Potency,[4],12 µM (active)
same,Potency,[3],16.3 µM (active) and 16.6 µM (active)
CC(C)c1cc(-c2n[nH]c(=O)n2-c2ccc3c(ccn3C)c2)c(O)cc1O,Potency,[1],0.0262 µM (active)
same,Potency,[2],inactive
same,Potency,[4],1.69 µM (active)
same,Potency,[3],25.8 nM (active) and 29.5 nM (active)
CCCn1c(=O)c2[nH]c(-c3cnn(Cc4cccc(C(F)(F)F)c4)c3)nc2n(CC)c1=O,Potency,[1],inactive
same,Potency,[5],inactive
same,Potency,[4],inactive
same,Potency,[3],inactive
COc1ccc(-n2nc(C(N)=O)c3c2C(=O)N(c2ccc(N4CCCCC4=O)cc2)CC3)cc1,Potency,[1],inactive
same,Potency,[5],inactive
same,Potency,[4],inactive
same,Potency,[3],inactive
COc1cccc2nc(-c3cccs3)nc(NN3C(=O)C=C(C)C3=O)c12,Potency,[1],2.94 µM (active)
same,Potency,[2],inactive
same,Potency,[3],0.372 µM (active)
Cc1c(NC(=O)OC[C@@H]2COCCN2)cn2ncnc(Nc3ccc4c(cnn4Cc4cccc(F)c4)c3)c12,Potency,[1],inactive
same,Potency,[2],inactive
same,Potency,[3],16.6 µM (active)
Cc1ccc(-c2ncn(-c3ccc(Nc4nccc(-c5cccc(N6CCOCC6)c5)n4)cc3)n2)cn1,Potency,[1],0.829 µM (active)
same,outcome,[6],inactive
same,Potency,[3],1.05 µM (active)
C[C@@H](Oc1cc(-c2cnn(C3CCNCC3)c2)cnc1N)c1c(Cl)ccc(F)c1Cl,Potency,[1],14.7 µM (active)
same,Potency,[2],inactive
same,Potency,[5],21.3 µM (active) and 13.5 µM (active)
same,Potency,[4],1.69 µM (active)
same,Potency,[7],39.8 µM (active)
same,Potency,[3],1.45 µM (active) and 1.83 µM (active) and 1.48 µM (active)
Fc1cc(-c2cccc3ncc(-c4cnn(C5CCNCC5)c4)nc23)cc(F)c1CN1CCOCC1,Potency,[1],11.7 µM (active)
same,Potency,[7],39.8 µM (active)
CC(NCc1ccc2c(c1)nc(NC(=O)c1ccc(-c3cn[nH]c3)s1)n2CC(C)(C)O)C(C)(C)C (stereo unspecified),outcome,[6],inactive
same,Potency,[2],inactive
CC1(C)OC2=C(C(=O)c3ccccc3C2=O)[C@H](NCc2ccccc2)[C@H]1O,outcome,[6],inactive
same,Potency,[2],inactive
COc1ccc(C=Cc2cc(OC)c(OC)c(OC)c2)cc1O,outcome,[6],inactive
same,Potency,[2],inactive
COc1cc(C(C)C)c2c(c1)S(=O)(=O)N(COc1cc(=O)n3cccc(OCCN4CCCCC4)c3n1)C2=O,outcome,[6],inactive
same,Potency,[8],39.8 µM (active)
same,outcome,[9],inactive
same,Potency,[2],inactive
same,Potency,[3],14.8 µM (active)
Nc1ccn([C@@H]2O[C@H](CO)[C@H](O)C2(F)F)c(=O)n1,outcome,[6],inactive
same,Potency,[2],inactive
CC1=C(CO)C(=O)O[C@@H]([C@@H](C)[C@H]2CC[C@H]3[C@@H]4C[C@H]5O[C@]56[C@@H](O)C=CC(=O)[C@]6(C)[C@@H]4CC[C@]23C)C1,outcome,[6],inactive
same,Potency,[2],inactive
C1=CCOCc2cc(ccc2OCCN2CCCC2)Nc2nccc(n2)-c2cccc(c2)OCC1,outcome,[6],inactive
same,Potency,[2],inactive
C=C1C(=CC=C2CCCC3(C)[C@@H]([C@H](C)C=CC=CC(O)(CC)CC)CC[C@@H]23)C[C@@H](O)C[C@@H]1O (stereo partly specified),outcome,[6],inactive
same,Potency,[2],inactive
